This experiment concerns the target Alpha-bungarotoxin (Bungarus multicinctus) (UniProt P60615). Kind of experiment: compounds binding labelled alpha-BTX control protein – biochemical, small-molecule microarray, Alexa647 label, 635/667 nm fluorescence, artefact control for SMM control protein annotation, profiling panel (AID 1117). Conditions: alpha-BTX-A647 binding fluorescence, higher = more signal.
Chain of Alpha-bungarotoxin (Bungarus multicinctus) (P60615 whole entry, looked up): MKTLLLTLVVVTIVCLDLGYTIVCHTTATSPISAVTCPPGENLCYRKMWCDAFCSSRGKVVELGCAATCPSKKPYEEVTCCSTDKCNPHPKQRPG
Regarding `CCOC(=O)C[C@H]1[C@H](OC(=O)Cc2ccc3c(c2)OCO3)[C@@H](NC(=O)C2CCCCC2)c2cc(OCCCO)ccc2N1C(=O)c1ccc2ccccc2n1`, the composite z-score was determined as 0.663.

As for `CN1C(=O)C2C=CC(C(O)c3c(F)cccc3Cl)N(Nc3ccccc3)C2C1=O` (stereo unspecified), the composite z-score was determined as 0.904. Regarding `COCCCNC(=O)[C@]1(Cc2ccccc2CN=[N+]=[N-])N=C(c2ccc(OCCCO)cc2)O[C@@H]1c1ccccc1`, the composite z-score came to 0.543. The figure for `[N-]=[N+]=NCc1ccccc1C[C@@]1(C(N)=O)N=C(c2ccc(OCCCO)cc2)O[C@@H]1c1ccccc1CN=[N+]=[N-]` is 0.689; for `COC(=O)[C@@]1(Cc2ccc(OC)cc2)[C@H]2c3cc(C(=O)N4CCCC4)n(CCc4cc5ccccc5[nH]4)c3C[C@H]2CN1C(=O)c1ccccc1` it is 1.21; for `COCCOC(=O)N1C(=O)[C@@]2(c3cc(C#Cc4ccc(OC)cc4)ccc31)[C@H](C(=O)NC[C@H](O)c1ccccc1)[C@H]1C(=O)O[C@H](c3ccccc3)[C@H](c3ccccc3)N1[C@@H]2c1ccc(O)cc1` it is 0.931. The figure for `C=CC[C@@]12N=C(c3ccc(OCCCO)cc3)O[C@@H]1c1ccccc1N(CCS(=O)(=O)c1ccccc1)C2=O` is 0.448; for `C=CCN1C(=O)[C@]2(CC=C)N=C(c3ccc(OCCCO)cc3)O[C@@H]2c2ccccc21` it is 1.08.

`Cc1ccc(S[C@]2(C(=O)NCC(C)C)CC(=O)N(Cc3ccccc3Cl)[C@@H]2c2ccc(CO)cc2I)cc1` yielded a composite z-score of 1.48.

Compound `COc1ccccc1CN1C(=O)c2ccccc2[C@](Cc2ccccc2I)(C(=O)NC(C)C)[C@@H]1c1ccc(CO)cc1` came in with a composite z-score of 1.41. With `CCOc1cc(C(O)C2C=CC3C(=O)N(C4CCCCC4)C(=O)C3N2Nc2ccc(OC)cc2)ccc1O` (stereo unspecified), the composite z-score was 1.64. `COCCOC(=O)N1C(=O)[C@@]2(c3cc(C#Cc4ccc(OC)cc4)ccc31)[C@H](C(=O)N1CCCCCCC1)[C@H]1C(=O)O[C@H](c3ccccc3)[C@H](c3ccccc3)N1[C@@H]2c1ccc(O)cc1` registered a composite z-score of 0.723. Regarding `C=C(C(=O)CC[C@H](OC(=O)c1cccnc1)c1ccc(CO)o1)C(C)C`, the composite z-score came out at 1.19.

In turn, `COC(=O)[C@H](Cc1ccccc1)N1CC(/C=C/C2CC2)=C[C@@H]1[C@@H](O)Cc1ccccc1` displayed a composite z-score of 0.737. `COC(=O)[C@@]1(Cc2ccc(OC)cc2)[C@H]2c3cc(C(=O)N(C)C)n(Cc4nc5ccccc5[nH]4)c3C[C@H]2CN1C(=O)c1ccccc1` showed a composite z-score of 1.26. The compound `CN(C)C(=O)[C@]1(CCC(=O)OC(C)(C)C)N=C(c2ccc(OCCCO)cc2)O[C@@H]1c1ccccc1` yielded a composite z-score of 0.654. The figure for `COCCOC(=O)N1C(=O)[C@@]2(c3cc(C#CC4(O)CCCCCC4)ccc31)[C@H](C(N)=O)[C@H]1C(=O)O[C@H](c3ccccc3)[C@H](c3ccccc3)N1[C@@H]2c1ccccc1OCCO` is 1.01; for `Cc1ccc(S[C@]2(C(=O)NCC(F)(F)F)CC(=O)N(Cc3ccccc3)[C@@H]2c2ccc(CO)cc2)cc1` it is -0.0421. `COCCCNC(=O)[C@@]1(Sc2ccc(C)cc2)CC(=O)N(C2Cc3ccccc3C2)[C@@H]1c1ccc(CO)cc1I` displayed a composite z-score of -0.0078.

Turning to `C=CC[C@]1(C(=O)N(C)C)N=C(c2ccc(OCCCO)cc2)O[C@H]1c1ccccc1N=[N+]=[N-]`, the composite z-score amounted to 2.03. The compound `CCOC(=O)C1=CC[C@@H](c2ccccc2C(F)(F)F)N(S(=O)(=O)c2ccc(C)cc2)C1` returned a composite z-score of 1.49. As for `CC(C)C(O)C1C=CC2C(=O)N(C)C(=O)C2N1N(c1ccccc1)c1ccccc1` (stereo unspecified), the composite z-score was 0.218.

`CCOC(=O)C1=CC[C@@H](c2ccc([N+](=O)[O-])cc2)N(S(=O)(=O)c2ccc(C)cc2)[C@H]1c1ccccc1` returned a composite z-score of 0.962. Regarding `[N-]=[N+]=NCc1ccccc1C[C@@]1(C(=O)N2CCCCC2)N=C(c2ccc(OCCCO)cc2)O[C@@H]1c1ccccc1N=[N+]=[N-]`, the composite z-score worked out at 0.809.

`C=C(/C(=C/C[C@@H](OC(=O)c1ccncc1)c1ccccc1OCCO)c1cc(C(=O)OC)ccc1OC)C(C)C` displayed a composite z-score of 0.255. With `COCCOC(=O)N1C(=O)[C@@]2(c3cc(C#CC4(O)CCCCCC4)ccc31)[C@H](C(N)=O)[C@H]1C(=O)O[C@H](c3ccccc3)[C@H](c3ccccc3)N1[C@@H]2c1ccc(O)cc1`, the composite z-score stood at 0.74.

Values taken from PubChem BioAssay.
